This passage reports inhibition results from PubChem BioAssay AID623944 (Vanderbilt Specialized Chemistry Center, 2012).

A short description of the test: PubChem AID 623944. The following applies: Ricerca radioligand binding panel, % inhibition, at 10 µM, stronger effect = higher value.

Structures are written as SMILES. Activity calls are given as the source filed them. No rule for the calls is given here.

Consider `O=C(Nc1ccc(N(Cc2ccsc2)C(=O)Cn2nnc3ccccc32)cc1)C1CC1`, for which the inhibition is 75% (inactive). Besides, for the setting “GABA-A flunitrazepam site inhibition”, the inhibition came out at 22%. In addition, under “adenosine A3 binding inhibition”, the inhibition is 20%. Moreover, where the note is “androgen receptor binding inhibition”, the inhibition was 42%. Also, the inhibition (cannabinoid CB1 binding inhibition) was 25%. Moreover, under “dopamine D2S binding inhibition”, the inhibition came out at 4%. The inhibition (dopamine transporter binding inhibition) was determined as 12%. Also, the inhibition (hERG binding inhibition) is 15%. Also, the inhibition (kappa opioid binding inhibition) was determined as 20%. Also, the inhibition (muscarinic M1 binding inhibition) was -7%. Further, under “norepinephrine transporter binding inhibition”, the inhibition is 18%. Besides, the inhibition (serotonin transporter binding inhibition) was -1%. Further, the inhibition (sigma receptor binding inhibition) was 42%.
